HCMV inh = qHTS Assay for inhibitors of the human cytomegalovirus (HCMV). HFF cells, HCMV-luciferase reporter, 72 h; active compounds read low. activity change, negative = inhibition, % at 57.5 µM. 410,000 compounds, 4.5% hits; in the data active = activity change below about -60%; inconclusive = no clear call, values can overlap the other calls; inactive = above about -39%
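Steps: HFFs plated, 16 h 37C; compounds added; HCMV-luciferase added to MOI 1 PFU/cell; 72 h 37C; OneGlo reagent, 5 min room temperature; luminescence read, normalized to controls.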
Vaccinia Venus = qHTS for Stage-Specific Inhibitors of Vaccinia Orthopoxvirus: Venus Reporter Primary qHTS. Potency, µM (top dose mostly 36.5 µM), hits mostly inhibitors. Vaccinia virus Venus reporter expression, fluorescence. AID 720580, 2013. 330,000 compounds, 0.46% hits; calls by dose curve; tested in A549 cells; also: nearly all actives have a fitted effect of over 30% in size
MARV entry inh = qHTS for inhibitors of binding or entry into cells for Marburg Virus; AID 540276, 2011; 300,000 compounds, 1.8% hits; Marburg virus pseudotyped entry inhibition, cell reporter; Potency, µM (highest dose often 37.8 µM), most hits filed as inhibitors; calls by dose curve; tested in HEK293 cells
Vaccinia mCherry = qHTS for Stage-Specific Inhibitors of Vaccinia Orthopoxvirus: mCherry Reporter Primary qHTS. Potency, µM (top dose mostly 36.5 µM), most hits filed as inhibitors. 310,000 compounds, 0.63% hits. Vaccinia virus mCherry reporter infection, fluorescence. AID 720579, 2013; calls by dose curve; tested in A549 cells; also: nearly all actives have a fitted effect of over 35% in size
LASV entry inh = qHTS for Inhibitors of binding or entry into cells for Lassa Virus; Lassa virus pseudotype entry inhibition, cell reporter; Potency, µM (titrated, usually from 37.9 µM), usual class: inhibitors; 300,000 compounds, 1.2% hits; AID 540256, 2011; calls by dose curve; tested in HEK293 cells; also: nearly all actives have a fitted effect of over 50% in size
HCV inhibitor = qHTS Assay for Inhibitors of Hepatitis C Virus (HCV). Potency, µM (titrated, usually from 41.8 µM), most hits filed as inhibitors. 340,000 compounds, 3.4% hits. Huh7.5.1 HCVcc-Cre infection, luciferase reporter, 44 h
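1,000 cells/well; 4 h culture; + compound; + HCVcc-Cre (~0.5 moi); 44 h; luciferase substrate, RT 15 min; read 15 sec.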
HCV confirm = qHTS Assay for Inhibitors of Hepatitis C Virus (HCV): Confirmation Assay for Cherry-picked Compounds; shares compounds with HCV inhibitor; HCVcc-Cre infectious virus cell assay, luciferase, inhibition; Potency, µM (top dose mostly 41.8 µM), hits mostly inhibitors; 640 compounds, 78% hits; AID 720575, 2013; also: nearly all actives have a fitted effect of over 80% in size
HCV cytotox = qHTS Assay for Inhibitors of Hepatitis C Virus (HCV): Cytotoxicity Counterscreen for Cherry-picked Compounds | shares compounds with HCV inhibitor | HCV host cell line cytotoxicity counterscreen | Potency, µM (doses to about 41.8 µM), most hits filed as inhibitors | 640 compounds, 22% hits | AID 720576, 2013;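 also: 44 h compound exposure; nearly all actives have a fitted effect of over 55% in size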
Numbers stand for hits; 0 = inactive; ? = inconclusive; - = not tested or not shown. A selection: hits, their analogues and other compounds. The true share with any hit is near 7.8%. Unless noted, calls follow the shape of the dose curve; as a rule, active = well fitted curve in the direction sought with a large enough effect; inconclusive = small, poorly fitted or top-dose-only effect, or another doubt; inactive = no such curve, though single readings can be large; an effect the other way counts as inactive or inconclusive.

SMILES	HCMV inh	Vaccinia Venus	MARV entry inh	Vaccinia mCherry	LASV entry inh	HCV inhibitor	HCV confirm	HCV cytotox
COc1ccccc1NC(=O)C(=O)NCCC1CCCCN1S(=O)(=O)c1cccs1 (stereo not drawn)	0	0	?	0	0	?	-	-
C[N+]1(CC(=O)c2cccc([N+](=O)[O-])c2)CCOCC1	-	0	-	0	-	-	-	-
COc1ccccc1NS(=O)(=O)c1ccc(N/N=C/C=C/c2ccccc2[N+](=O)[O-])c([N+](=O)[O-])c1	0	0	0	0	0	0	-	-
CN(C)c1ccc(CNS(=O)(=O)c2ccc(-c3cc(C(F)(F)F)on3)s2)cc1	0	0	-	0	0	-	-	-
Cc1cnc(C)c(-c2cccc3c2OC(CNC(=O)C2(c4ccc(Cl)cc4)CC2)C3)n1 (stereo not drawn)	-	0	-	0	-	-	-	-
C=C1C(=O)O[C@@]23[C@H]1CC[C@@H](C)[C@@H]2CC[C@@]1(C)O[C@@H]31	-	?	-	?	-	2.82µM	?	0
O=C(c1ccccc1)c1nn(-c2ccccc2)c(=O)cc1-c1ccccc1	-	0	-	0	-	-	-	-
Cc1cc(C(=O)CSc2nnc(-c3ccco3)o2)c(C)n1Cc1ccco1	0	0	0	0	0	?	15.8µM	?
Cc1ccc(C(=O)OCC(=O)N(C)c2ccccc2)cc1C	0	0	0	0	0	0	-	-
COC(=O)C[C@]1(C(=O)OC)CN(C#N)N(c2ccc(Cl)cc2)C12c1ccccc1-c1ccccc12	-101.9	?	?	11.2µM	3.16µM	5.62µM	3.15µM	7.91µM
CC1(C)NC(=O)N(CC(=O)Nc2nc(-c3ccc(F)cc3)cs2)C1=O	0	0	0	0	0	3.55µM	?	0
O=C(NC(=S)Nc1ccc(N2CCCCC2)cc1)c1ccc2c(c1)OCCO2	?	0	0	0	?	0	-	-
O=C(c1cc(COc2ccc(F)cc2Cl)on1)N1CCCC(c2ccccc2)C1 (stereo not drawn)	0	0	?	0	?	?	-	-
CN(C)c1ccc(-c2nc(-c3cc4cc(Cl)ccc4oc3=O)cs2)cc1	0	0	-	0	0	-	-	-
COc1cccc(C(=O)NCC2CCCN2S(=O)(=O)c2ccccc2)c1 (stereo not drawn)	0	0	0	0	0	0	-	-
Cc1noc(/C=C/c2ccccc2F)c1S(=O)(=O)N1CCC(C(=O)N2CCN(C)CC2)CC1	0	-	-	-	-	3.98µM	22.3µM	?
COc1cc(CCC(O)CC(=O)CCc2ccccc2)ccc1O (stereo not drawn)	0	0	-	0	-	1.12µM	0	0
COc1ccc(CNC(=O)c2ccc(CS(=O)Cc3ccccc3Cl)o2)cc1 (stereo not drawn)	?	0	-	0	?	-	-	-
CC1CN(CC(=O)NCC2(N3CCOCC3)CCCC2)Cc2cc(Cl)ccc2O1 (stereo not drawn)	-	0	-	0	-	-	-	-
C=CCNC(=S)N/N=C/c1ccc(C(F)(F)F)cc1	-86.1	-	-	-	-	8.91µM	8.87µM	12.5µM
CCOC(=O)CC(=O)CSc1nc2sc(C)cc2c(=O)n1Cc1ccco1	0	0	0	0	0	?	11.2µM	0
CCCCCNc1nc2sc3c(c2c(=O)n1-c1cccc(Cl)c1)CCN(C)C3	?	0	?	0	0	1µM	2.23µM	0
Cc1nc(NCc2ccc3nsnc3c2)sc1-c1ccn(C)n1	-	0	-	0	-	-	-	-
O=C(CCl)Nc1cc2[nH]c(=O)[nH]c2cc1Br	-105.4	?	?	?	?	6.31µM	15.8µM	?
Cc1cccc(CSc2nc3sc(C)c(C)c3c(=O)n2Cc2ccco2)c1	0	-	0	-	0	0	-	-
O=c1c(-c2ccc(O)cc2)coc2cc(O)cc(O)c12	0	?	?	11.2µM	?	0.891µM	0	0

Bioassay records (PubChem BioAssay)
